MARV entry inh = qHTS for inhibitors of binding or entry into cells for Marburg Virus; Marburg virus pseudotyped entry inhibition, cell reporter; Potency, µM (top dose mostly 37.8 µM), inactives show at the highest dose activity change, negative = inhibition, hits mostly inhibitors; 300,000 compounds, 1.8% hits; calls by dose curve; tested in HEK293 cells; further: potency means the concentration at half of the fitted maximal effect; on the % scale 0 is the no-effect control and ±100 the full control effect
Shiga inhibitor = A qHTS for Small Molecule Inhibitors of Shiga Toxin. Vero cells, Shiga toxin protein synthesis inhibition reporter. inhibition, % at 38.7 µM. 290,000 compounds, 9.2% hits. AID 2315, 2010; in the data active means inhibition mostly above about 28%, no sharp cut-off; inactive means mostly below about 43%; further: 0% is about no effect
AMA1-RON2 inh = qHTS for Inhibitors of AMA1-RON; Towards Development of Antimalarial Drug Lead: Primary Screen | Plasmodium falciparum AMA1 (3D7) - RON2 peptide interaction | AlphaScreen AMA1-biotinylated RON2 peptide binding | Potency, µM (highest dose often 58.2 µM), for the others: at the top dose activity change, negative = inhibition, usual class: inhibitors | 360,000 compounds, 0.2% hits | AID 720542, 2013; active means well fitted inhibition curve with a large enough effect; inconclusive means small, poorly fitted or top-dose-only effect; inactive means no such curve, though single readings can be large or run the other way;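 further: potency means the concentration at half of the fitted maximal effect; 0% = vehicle wells and -100% = peptide control; nearly all actives have a fitted effect of over 45% in size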
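AMA1 (3D7) with his tag at 25 nM final met compounds first, then biotinylated RON2 peptide at 25 nM; detection used donor plus acceptor beads, 10 µg/mL apiece, read by AlphaScreen after 30 min at room temperature.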
LASV entry inh = qHTS for Inhibitors of binding or entry into cells for Lassa Virus; Potency, µM (top dose mostly 37.9 µM), inactives show top-dose activity change, negative = inhibition, hits mostly inhibitors; Lassa virus pseudotype entry inhibition, cell reporter; AID 540256, 2011; 300,000 compounds, 1.2% hits; calls by dose curve; tested in HEK293 cells; further: potency means the concentration at half of the fitted maximal effect; on the % scale 0 is the no-effect control and ±100 the full control effect; nearly all actives have a fitted effect of over 50% in size
Cycloheximide cs = Cycloheximide Counterscreen for Small Molecule Inhibitors of Shiga Toxin; max response, %; cell reporter, cycloheximide protein synthesis inhibition counterscreen; AID 2314, 2010; 300,000 compounds, 12% hits; in the data active means max response mostly above about 13%, no sharp cut-off; inactive means mostly below about 14%; further: read at 38.3 µM for the half of the compounds with a filed dose; 0% is about no effect
* marks the source's active call; other numbers are inactive results; u = inconclusive; x = no result given; ! = a repeat was not active; [ ] = remark or other dose. This is one part of a sample in which hits are shown more often than they occur.

SMILES	MARV entry inh	Shiga inhibitor	AMA1-RON2 inh	LASV entry inh	Cycloheximide cs
O=C(O)c1ccccc1C(=O)NCC(O)COc1ccc(Cl)cc1 (stereo not given)	30%[46.1 µM]	55*	0%	14%	38*
Cc1ccc([N+](=O)[O-])cc1S(=O)(=O)N(C)C	u	-1	x	36%	-1
NNC(=S)Nc1ccccc1Cl	-22%[46.1 µM]	86*	44%	-3%[46.1 µM]	43*
CC1CCN(c2ccc(-c3cccc(NC(=O)c4ccco4)c3)nn2)CC1	7.9µM*	x	11%	2.5µM*	x
Cc1ccc(N2C(=O)CC3(CCCC3)CC2=O)cc1	18%[46.1 µM]	10	5%	-1%	17*
COc1ccc(NC(=O)CN(C)C(=O)CCCc2nc3ccccc3s2)cc1	u	x	19%	-2%	x
Cc1ccc2oc(=O)n(CCCOc3ccc(Cl)cc3)c2c1	u	x	x	26%[46.1 µM]	x
COC(=O)c1ccc(NC(=O)Nc2ccccc2F)cc1	u	115*	-1%	u	40*
O=C(N/N=C/C1CC=CCC1)c1ccc(O)cc1O (stereo not given)	1%	34	14%	-1%	71*
CCN1CCCc2cc(CN(CCN3CCOCC3)C(=S)Nc3cccc(Cl)c3)ccc21	u	22	3.5µM*	u	15
NC(=O)c1ncn([C@@H]2O[C@H](CO)[C@@H](O)[C@H]2O)n1	u	2	-5%	23µM*!	-4
c1csc(-c2ncc3ccccn23)c1	9%	68*	-2%	-1%	40*
COc1ccc(N=C(C)C2=C(O)CSC2=O)cc1	u	45	6%	3%	40*
O=C(/C=C/Nc1ccc(F)cc1F)c1ccc(Br)cc1	u	x	-8%	7.1µM*	x
CCN(CC)S(=O)(=O)c1cccc(NC(=O)CN(C)Cc2cccc(OC)c2)c1	23µM*	-19	-14%	11µM*	-4
CC(C)c1ccccc1NC(=O)CCc1nc2ccccc2s1	-1%	-4	-2%	0%	-5
COc1ccc(-n2cnc3sc4c(c3c2=O)CCCC4)cc1	4%[46.1 µM]	72*	-28%	-12%[46.1 µM]	25
CC(C)CN(Cc1cc(=O)oc2cc(-c3ccccc3)c(O)cc12)CC(C)C	x	16	19%	x	2
Cc1ccc(C)c(NC(=O)CSc2ncc3c(n2)-c2ccc(Cl)cc2N(C)S3(=O)=O)c1	x	x	x	25%[46.1 µM]	x
N#CC1=C(N)N(c2ncn[nH]2)C2=C(C(=O)CCC2)C1c1ccccc1 (stereo not given)	-4%[46.1 µM]	-3	8%	21%[46.1 µM]	-1
COc1ccc(N2CCN(C(=O)C3CCN(S(=O)(=O)c4cccc5nonc45)CC3)CC2)cc1	x	x	x	4%[46.1 µM]	x
Cc1ccc(C(=O)Nc2ccccc2Oc2ccccc2)o1	x	x	2%	x	x
COC[C@@H]1CCCN1[C@H]1CS(=O)(=O)N[C@@H]1COCc1ccccc1	x	x	8%	x	x
COC(c1ccccc1)c1nnc(CCC(=O)NCCc2ccc(Cl)cc2)o1 (stereo not given)	x	3	-5%	x	1
CCOC(=O)N/N=C/c1cc(C)n(-c2cccc3ccccc23)c1C	u	13	-4%	u	-3
SMILES	MARV entry inh	Shiga inhibitor	AMA1-RON2 inh	LASV entry inh	Cycloheximide cs
Cn1c2ccccc2c2cc(/C=N/NC(=O)c3ccccc3F)ccc21	x	79*	16%	x	41*
COc1cccc(/C=N/NC(=O)c2ccc(=O)[nH]n2)c1O	x	60*	-17%	x	30*
COc1ccccc1NC(=O)Cn1nnc(-c2ccccc2NC(=O)c2ccco2)n1	-28%	-13	-2%	u	-3
COc1ccccc1C(=O)NC(=S)/C=C1/N(C)c2ccccc2C1(C)C	14µM*	44	u	u	14*
Cc1cccc(C)c1N(CC(=O)Nc1cc(Cl)ccc1Oc1ccccc1)S(C)(=O)=O	u	16	-2%	u	-3
COc1ccc(C(=O)N2CCN(c3ccccc3OC)CC2)cc1	x	84	-4%	x	21
CC(C)c1nnc(NC(=O)C2CCCCC2)s1	x	20*	5%	x	13*
Cc1cccc(C(=O)Nc2ccc3ccccc3c2)c1	x	92*	-8%	x	52*
CCn1c(Cc2ccc(OC)cc2)nnc1SCC(=O)Nc1nc2ccccc2s1	-5%	-7	11%	-14%	-2
COc1ccc(NS(=O)(=O)c2ccc(C)c(C(=O)N(C)CCc3ccc(OC)c(OC)c3)c2)cc1	-10%	x	-24%	u	x
CCOc1ccc(-c2cc(C(=O)NCCCOC)c3c(-c4ccc(CC)cc4)[nH]nc3n2)cc1	x	x	x	-5%[46.1 µM]	x
Cc1cccc(C)c1N1C(=O)CC(N2CCN(S(=O)(=O)c3ccccc3F)CC2)C1=O (stereo not given)	x	x	-5%	x	x
COC(=O)[C@]1(Sc2ccc(C)cc2)CC(=O)N[C@@H]1c1ccccc1	x	x	-5%	x	x
COc1ccc(C2=Nc3ccccc3C2(O)CCN2C(=O)c3ccccc3C2=O)cc1 (stereo not given)	-1%	x	19%	x	x
CC1N/C(=C\C(=O)c2ccccc2)N(O)C1(C)C (stereo not given)	u	76*	-2%	u	37*
Cc1cc(/C=N/NC(=O)c2ccccc2F)c(C)n1-c1ccccc1	x	67*	57%	x	25*
COC(C(=O)N1CCC(n2nccc2NC(=O)C2CC2)CC1)c1ccccc1 (stereo not given)	18%[46.1 µM]	107*	-5%	23%[46.1 µM]	41*
O=C(O)CCNc1ccc(NCCC(=O)O)c2c1C(=O)c1ccccc1C2=O	x	-18	16µM*	x	-5
COc1ccc(CNC(=O)c2csc3c2CCCC3)cc1	11%	x	17%	1%	x
Nc1ccn([C@@H]2O[C@H](C(=O)N(CCC3=CCCCC3)CC3CC3)[C@@H](O)[C@H]2O)c(=O)n1	x	x	6%	x	x
Cc1c(C(=O)Nc2nonc2-c2ccc(F)cc2)oc2ccc(F)cc12	u	3	61%	u	15
CC(C)(C)n1cnc2cc(NCc3ccc(Br)cc3)ccc21	u	117*	-19%	-21%[46.1 µM]	47*
Nc1c(N)c2ccccc2oc1=O	-2%	-3	38%	4%	15
O=C(Cn1cnc2c(NC(=O)OCc3ccccc3)ncnc21)NCc1ccccn1	x	x	49%	x	x
COc1ccc(OCC(=O)Nc2cccc(-c3nc4ccccc4[nH]3)c2)cc1	u	20	-14%	-2%	14*
O=[N+]([O-])c1ccc(/C=N/Nc2ccc3ccccc3c2)o1	-11%	126*	u	3%	58*
COc1cccc2oc3ccc(C#CC4(N)CCCCC4)cc3c(=O)c12	x	24*	-10%	x	21*
CN1CCN(CCCC(=O)c2ccc(C3CCCC3)cc2)CC1	u	54*	6%	u	29*
Cc1cccc(N/N=C/c2ccc(C)s2)c1	x	80*	-20%	x	40*

Screens (PubChem)
